Results reported in PubChem BioAssay (NCATS).
Records with an inconclusive call do not appear. Calls of active or inactive are those of the source. The call rests on the fitted dose curve; in most records, active means well fitted inhibition curve with a large enough effect; inconclusive means small, poorly fitted or top-dose-only effect; inactive means no such curve, though single readings can be large or run the other way.

Biological target: Cytochrome P450 2C19 (Homo sapiens) (UniProt P33261)
Sequence (P33261 whole entry, looked up): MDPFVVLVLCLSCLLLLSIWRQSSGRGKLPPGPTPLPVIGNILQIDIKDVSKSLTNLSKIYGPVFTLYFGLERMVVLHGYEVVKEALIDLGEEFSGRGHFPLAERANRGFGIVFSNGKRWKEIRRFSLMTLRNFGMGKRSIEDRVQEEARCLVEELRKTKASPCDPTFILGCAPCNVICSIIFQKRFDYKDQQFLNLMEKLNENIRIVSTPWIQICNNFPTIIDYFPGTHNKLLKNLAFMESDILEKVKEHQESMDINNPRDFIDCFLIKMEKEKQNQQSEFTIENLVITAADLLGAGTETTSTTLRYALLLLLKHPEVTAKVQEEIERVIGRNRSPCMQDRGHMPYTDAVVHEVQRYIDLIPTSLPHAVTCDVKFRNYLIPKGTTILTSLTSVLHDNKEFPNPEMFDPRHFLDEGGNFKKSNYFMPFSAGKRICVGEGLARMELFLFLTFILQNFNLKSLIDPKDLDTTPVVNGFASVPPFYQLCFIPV
Assay: qHTS Assay for Inhibitors and Substrates of Cytochrome P450 2C19 (AID 899); further: nearly all actives have a fitted effect of over 60% in size
Conditions: recombinant CYP2C19, luciferin-H EGE luminescence; series mostly up to 57.1 µM
Procedure, shortened: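 NADPH-dependent conversion of Luciferin-H EGE (10uM, at KM) by 5nM enzyme in 50mM KPO4, 60 min at 37C following 10 min compound preincubation. Stopped with luciferin detection buffer; luminescence read after 20 min.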
Potency means the concentration at half of the fitted maximal effect.

Potency, active:
COc1ccc2nc3c(c([Si](C)(C)C(C)(C)C)c2c1)Cn1c-3cccc1=O 2000 nM, S=C(Nc1ccccc1)Nc1ccccc1C#Cc1ccccc1 3160 nM, CCCC[C@@H]1C[C@H]1C(NC(=O)c1ccccc1)c1ccc(Cl)cc1 (some centres undefined) 631 nM, CCCC[C@@H]1C[C@H]1C(NC(=O)c1cccs1)c1ccccc1C(F)(F)F (some centres undefined) 631 nM, CCCC[C@@H]1C[C@H]1C(NC(=O)c1ccccc1)c1ccccc1C(F)(F)F (some centres undefined) 501 nM, CCCC[C@@H]1C[C@H]1C(NC(=O)Cc1ccccc1)c1ccc(Cl)cc1 (some centres undefined) 50.1 nM, CCC/C=C(\CCC)C(NP(=O)(c1ccccc1)c1ccccc1)c1ccc(-c2ccccc2)cc1 (centres undefined) 7940 nM, COC(=O)[C@@]1(Cc2ccccc2)[C@H]2c3cc(C(=O)N4CCCC4)n(C)c3C[C@H]2CN1C(=O)c1ccccc1 3980 nM, CCC/C=C(\CCC)C(NC(=O)c1cccs1)c1ccc(C(F)(F)F)cc1 (centres undefined) 316 nM
